# An excerpt weighted towards active compounds, which were near 7.5% of everything screened.
# FLuc modulator = firefly luciferase modulation, counter-screen for miR-21 project; purified FLuc, Km substrates, luminescence inhibition; Potency, µM (highest dose often 57.5 µM), for inactives: top-dose activity change, negative = inhibition, most hits filed as inhibitors; 360,000 compounds, 6.9% hits; AID 588342;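 further: plate controls were vehicle for no effect and reference inhibitor for full effect; nearly all actives have a fitted effect of over 55% in size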
# Target sequence (P08659 whole entry, looked up): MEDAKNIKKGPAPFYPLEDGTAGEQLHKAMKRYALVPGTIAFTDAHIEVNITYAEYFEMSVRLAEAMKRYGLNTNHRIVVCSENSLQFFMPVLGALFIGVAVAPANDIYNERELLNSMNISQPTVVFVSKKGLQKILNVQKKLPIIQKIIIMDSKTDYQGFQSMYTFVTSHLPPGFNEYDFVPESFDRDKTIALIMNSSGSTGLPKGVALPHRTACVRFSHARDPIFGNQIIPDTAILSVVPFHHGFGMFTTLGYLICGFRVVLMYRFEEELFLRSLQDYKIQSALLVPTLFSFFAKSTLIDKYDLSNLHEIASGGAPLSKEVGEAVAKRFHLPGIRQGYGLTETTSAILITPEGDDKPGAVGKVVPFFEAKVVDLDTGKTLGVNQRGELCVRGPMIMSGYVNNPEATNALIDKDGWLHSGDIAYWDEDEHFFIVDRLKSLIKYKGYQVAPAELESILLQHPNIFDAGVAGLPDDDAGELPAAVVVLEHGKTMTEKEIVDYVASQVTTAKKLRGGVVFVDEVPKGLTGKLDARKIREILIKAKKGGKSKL
#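 Biochemical qHTS of compounds, final roughly 60 µM downward over six points, against 10 nM purified firefly luciferase using Km concentrations of substrates (10 uM D-luciferin, 10 uM ATP) in Tris acetate pH 7.5 buffer; luminescence output.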
# SMN2 splice up = enhancers of SMN2 splice variant expression. HEK293 SMN2-luciferase splicing reporter, luminescence, 30-36 h. Potency, µM (top dose mostly 46.1 µM), without a hit: at the highest dose activity change, positive = activation, most hits filed as activators. 210,000 compounds, 2.8% hits. AID 1458; further: % of control where 0% means no effect; nearly all actives have a fitted effect of over 55% in size
#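 HEK293 cells carry an SMN2 minigene-luciferase reporter in which exon 7 inclusion puts luciferase in frame. Cells were seeded at 2000 cells/well, attached for 10-12 hours, then exposed to compounds for 30-36 hours at 37C before ONE-Glo luminescence.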
# Rab9 prom act = activators of Rab9 promoter; AID 485297; 320,000 compounds, 2.8% hits; Potency, µM (top dose mostly 9.22 µM), for the others: top-dose activation, negative = inhibition, actives largely listed as activators; Huh7 Rab9 promoter-luciferase reporter, luminescence, 24 h; further: % of control where 0% means no effect; nearly all actives have a fitted effect of over 60% in size
#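 Luminescence read-out: Huh7 cells stably expressing Rab9-luciferase, treated 24 h with compound at 37 °C, then lysed with luciferase reagent for 10 min at ambient before reading.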
# NPC1 promoter act = activates the NPC1 promoter; Huh7 NPC1 promoter luciferase reporter, 24 h; Potency, µM (doses to about 9.22 µM), inactives show at the top dose activation, actives largely listed as activators; 320,000 compounds, 2.4% hits; AID 485313; further: % of control where 0% means no effect; nearly all actives have a fitted effect of over 60% in size
#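 Luciferase expression driven by the NPC1 promoter was measured in stably transfected Huh7 cells after a 24 h compound incubation, using a luciferase reagent and a luminescence read.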
# ELG1 genotoxic = inducers of genotoxicity in HEK293T ELG1-luciferase cells | HEK293T ELG1-luciferase reporter, luminescence, 16 h | Potency, µM (highest dose often 46 µM), for inactives: top-dose activity change, positive = activation, usual class: activators | 330,000 compounds, 1.3% hits; further: % of control where 0% means no effect; nearly all actives have a fitted effect of over 60% in size
#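 Luminescence read-out: rising ELG1-luciferase signal, reflecting elevated ELG1 protein under genetic stress, flags genotoxic compounds. Cells were treated for 16 hr at 37 °C before ONE-Glo detection.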
# Active calls of the source: *; u = inconclusive; x = no result shown; [ ] = dose if it differs, or a comment. The call rests on the fitted dose curve; in most records, active means well fitted curve in the direction sought with a large enough effect; inconclusive means small, poorly fitted or top-dose-only effect, or another doubt; inactive means no such curve, though single readings can be large; an effect the other way counts as inactive or inconclusive. Potency means the concentration at half of the fitted maximal effect.
SMILES,FLuc modulator,SMN2 splice up,Rab9 prom act,NPC1 promoter act,ELG1 genotoxic
COc1ccc(Nc2cc(Nc3cccc(OC)c3)ncn2)cc1,2.7µM*,x,u,u,u
O=C(NC1CC1)C(=O)c1c[nH]c2ccccc12,-1%,x,18%,18%,6%
CC(=O)C1CCCN(C(=O)c2ccc3nc(Cc4cccc(Cl)c4)oc3c2)C1 (stereo not given),5%,x,3%,3%,-3%
Cc1oc(C(=O)O)cc1COc1ccc2c3c(c(=O)oc2c1C)CCCC3,-4%,5%,11%,9%,2%
CCOc1ccc(C(=O)NC(=S)Nc2cccc(S(=O)(=O)NC3=NCCC3)c2)cc1,12µM*,0%,-4%,-20%,u
CCC(=O)c1ccc(N2CCN(C(=O)c3ccccc3)CC2)c(F)c1,0%,x,-12%,-2%,-3%
CCN1CCN(c2ncnc3c2cnn3-c2ccccc2)CC1,24µM*,-12%,29%,u,u
CCc1ccccc1NC(=O)CSc1nnc(Cn2nnc3ccccc32)n1C,2%,-10%,2%,-1%,1%
Oc1ccc(/C=N/N=C(c2ccccc2)c2ccccc2)c(O)c1O,u,7%,-3%,-9%,-4%
O=S(=O)(C[C@H](O)C(Cl)(Cl)Cl)NNc1ccccc1,x,3%[9.22 µM],x,x,x
CCOc1cc(CN2CCN(S(=O)(=O)c3ccc(C)cc3)CC2)ccc1OC,1%,-24%,x,x,x
CCC(C)Nc1nc(-c2c[nH]c3ccccc23)cs1 (stereo not given),13µM*,x,22%,16%,13%
Cc1ccc(-n2ncc3c(SCC(N)=O)ncnc32)cc1C,5.4µM*,x,3.2µM*,4µM*,u
COC(=O)c1cc(-c2cccc(OC)c2)n[nH]1,u,u,15%,4%,10%
O=C(c1cc(COc2ccc(F)cc2F)on1)N1CC2C[C@@H]3CC1C[C@H](C2)C3,17µM*,x,u,u,12%
CC(=O)Nc1ccc(Oc2ccc(-c3noc(C)n3)cc2)cc1,-9%,5%,x,x,x
COc1ccc2c(=O)c(-c3ccc(OC)c(OC)c3)coc2c1,7.6µM*,x,u,u,u
O=C(Nc1ccccc1)c1ccn[nH]1,11µM*,13µM*,2.5µM*,3.5µM*,u
O=C(Oc1ccccc1Cl)c1cc(-c2ccc3c(c2)OCCO3)on1,2.7µM*,x,x,x,x
O=C(Nc1ccc(F)c(Cl)c1)c1ccccc1,11µM*,x,1.8µM*,3.2µM*,12µM*
Cc1nc2nc(-c3ccc(F)cc3)cn2nc1C,2.1µM*,x,0.28µM*,u,1.6µM*
CC(=O)Nc1ccc(N2C(=O)CSC2c2cccc(Br)c2)cc1 (stereo not given),-2%,x,-2%,2%,-3%
O=C(NC1=NCCS1)c1ccc(Br)s1,7.6µM*,11µM*,3.5µM*,3.5µM*,7.3µM*
Cn1c(-c2ccc3c(c2)OCO3)cnc1NCc1ccccc1,u,13%,11%,17%,6%
Cc1ccc(Nc2n[nH]c(C)c2[N+](=O)[O-])cc1C,3µM*,11µM*,1.1µM*,1.6µM*,u
SMILES,FLuc modulator,SMN2 splice up,Rab9 prom act,NPC1 promoter act,ELG1 genotoxic
O=[N+]([O-])c1nn(-c2ccc3c(c2)OCCO3)n(O)c1=NC1CCCCCC1,17µM*,-5%,u,19%,u
CC1CC(C)CN(C(=O)COC(=O)c2ccc3ccccc3n2)C1 (stereo not given),x,x,-2%,8%,0%
COc1cccc(CNS(=O)(=O)c2ccc3c(c2)oc(=O)n3C)c1,1%,x,10%,-1%,-5%
O=C(CSc1nnc(NC(=O)c2cccc(Br)c2)s1)NCC1CCCO1 (stereo not given),8.5µM*,x,x,u,u
O=[N+]([O-])c1ccccc1N/N=C/c1c[nH]c2ccccc12,4.3µM*,13µM*,1%,u,4.1µM*
COC(=O)N/N=C/c1cc(C)n(-c2ccccc2)c1C,8.5µM*,-1%[1.84 µM],u,25%,u
CCCOc1ccc2c(c1)C(=NN=C(N)N)c1cc(OCCC)ccc1-2,u,x,1%,-5%,-4%
O=C(Cn1ncc2c(Cl)cccc21)NCc1cccc(Br)c1,4.8µM*,x,x,x,x
Cc1cc(Cl)ccc1NC(=O)CN1C(=O)COc2ccc(S(=O)(=O)N3CCC(C)CC3)cc21,-5%,x,x,x,x
O=C(NCc1ccccc1)c1ccc(NC(=O)c2nsc3ccccc23)cc1,6µM*,x,x,x,x
O=C(NNS(=O)(=O)c1ccccc1[N+](=O)[O-])c1cccc([N+](=O)[O-])c1,3%,9%,3%,-6%,2%
Cc1cc(N)n(-c2cc(C)c3ccccc3n2)n1,2.7µM*,11µM*,u,-4%,u
CC1=C(C(=O)OC2CCCCCC2)C(c2c(F)cccc2Cl)CC(=O)N1 (stereo not given),u,-17%,x,x,x
COc1cc(-c2noc(-c3cc4cc(F)ccc4oc3=O)n2)cc(OC)c1OC,2%,x,x,x,x
COc1cccc(CNC(=O)Cn2c(=O)n3nc(-c4cccc(C)c4)nc3c3ccccc32)c1,-2%,x,x,x,x
CC(CC(=O)N1CCc2ccccc21)S(=O)(=O)c1ccc2c(c1)NC(=O)CO2 (stereo not given),-2%,x,0%,6%,-1%
O=[N+]([O-])c1ccccc1S(=O)(=O)n1nnc2ccccc21,3%,-1%,3%,6%,8%
O=C(N/N=C/c1cc(Br)cs1)c1c[nH]c2ccccc12,17µM*,x,24%,u,8%
O=S(=O)(Nc1ccc2oc(-c3ccccc3)nc2c1)c1ccccc1,u,-14%,20%,3%,6%
CCOC(=O)N1CCN(C(=O)CSc2ccc(-c3ccc(OC)cc3)nn2)CC1,11µM*,-16%,-6%,1%,0%
O=C(CN(CC1CCCO1)C(=O)CNS(=O)(=O)c1ccc(Cl)cc1)NCCc1ccccc1 (stereo not given),7%,-2%,3%,-4%,0%
COc1ccc(C(=O)Nc2ccccc2C(=O)N/N=C/c2ccccn2)cc1OC,0.85µM*,x,-14%,-8%,21µM*
CC(C)Oc1ccc(OCCn2c(=S)[nH]c3c(N)ncnc32)cc1,27µM*,-27%,-1%,-3%,u
O=C(Nc1ccccc1)Nc1ccc2ccccc2c1,u,x,3.5µM*,2.5µM*,14%
CC(C)(C)CN1CCC(Oc2cccc(C(=O)N3CCNC(=O)C3(C)C)c2)CC1,-2%,x,1%,-1%,2%
SMILES,FLuc modulator,SMN2 splice up,Rab9 prom act,NPC1 promoter act,ELG1 genotoxic
COc1cc(N=c2ssnc2Cl)cc(OC)c1OC,15µM*,-4%,1%,-4%,-8%
CCN(CC)S(=O)(=O)c1ccc(OC)c(NC(=O)C2CC(=O)N(c3ccc(C)cc3)C2)c1 (stereo not given),3%,-7%,-12%,-1%,-3%
O=c1oc(Nc2cccc(Cl)c2)nc2ccccc12,-25%,11µM*,0.79µM*,2.8µM*,13µM*
CS(=O)(=O)c1ccc(Cl)c(NC(=O)COC(=O)CNC(=O)c2sc3ccccc3c2Cl)c1,15µM*,x,-1%,0%,-4%
Cc1ccc(C(=O)NC2(O)C(=O)c3ccccc3C2=O)cc1C,2.4µM*,x,-2%,-3%,-2%
N#Cc1ccccc1-c1csc(N2CCC(C(N)=O)CC2)n1,-19%,x,x,x,x
